# The list is not random: actives were taken first. Their share in the collection is about 18%.
# TDP1 inh: blocks human tyrosyl-DNA phosphodiesterase 1 | recombinant TDP1, AlphaScreen DNA substrate cleavage | AID 485290 | Q9NUW8 | hit rate 0.28% among 350,000 | Potency, µM (doses to about 130 µM), actives largely listed as inhibitors; further: nearly all actives have a fitted effect of over 40% in size
#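 Here, a 5' biotin and 3' phosphotyrosine-FITC DNA oligonucleotide reports Tdp1 activity: intact substrate bridges AlphaScreen beads, while cleavage leaves a 3' phosphate and drops signal. All incubations at room temperature.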
# TDP1 cell noCPT: qHTS for Inhibitors of human tyrosyl-DNA phosphodiesterase 1 (TDP1): qHTS in cells in absence of CPT | Potency, µM (top dose mostly 46.2 µM), usual class: inhibitors | AID 686978, 2013 | hit rate 15% among 420,000 | DT40 Tdp1-/- hTDP1 cells, no CPT, ATP luminescence, 48 h; further: nearly all actives have a fitted effect of over 55% in size
#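 Compound effects on proliferation are scored in DT40 Tdp1-/-;hTDP1 cells in the absence of CPT. ATP levels (CellTiter-Glo luminescence) are recorded after a ≥48 hr, 37 °C incubation.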
# DT40 TDP1 CPT: growth inhibition of DT40 Tdp1-/-;hTDP1 cells with camptothecin (screen for TDP1 inhibitors); chicken DT40 Tdp1-/-;hTDP1 cells + 20 nM CPT, ATP luminescence, 48 h; Potency, µM (titrated, usually from 46.2 µM), hits mostly inhibitors; hit rate 12% among 420,000; further: nearly all actives have a fitted effect of over 55% in size
#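 Chicken DT40 Tdp1-/- cells stably complemented with human TDP1 were seeded at 400 cells/well in medium containing 20 nM camptothecin, exposed to pin-transferred compounds, and grown at 37 °C for at least 48 hr. Viability was read as ATP luminescence.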
# PLK1 PBD inh: inhibitors of human PLK1 polo-box domain binding; P53350; Plk1 PBD binding of FITC phosphopeptide, fluorescence polarization; hit rate 2.8% among 360,000; Potency, µM, usual class: inhibitors; further: series mostly up to about 57 µM; nearly all actives have a fitted effect of over 65% in size
# Target sequence (P53350 whole entry, looked up, the tested form may be a part): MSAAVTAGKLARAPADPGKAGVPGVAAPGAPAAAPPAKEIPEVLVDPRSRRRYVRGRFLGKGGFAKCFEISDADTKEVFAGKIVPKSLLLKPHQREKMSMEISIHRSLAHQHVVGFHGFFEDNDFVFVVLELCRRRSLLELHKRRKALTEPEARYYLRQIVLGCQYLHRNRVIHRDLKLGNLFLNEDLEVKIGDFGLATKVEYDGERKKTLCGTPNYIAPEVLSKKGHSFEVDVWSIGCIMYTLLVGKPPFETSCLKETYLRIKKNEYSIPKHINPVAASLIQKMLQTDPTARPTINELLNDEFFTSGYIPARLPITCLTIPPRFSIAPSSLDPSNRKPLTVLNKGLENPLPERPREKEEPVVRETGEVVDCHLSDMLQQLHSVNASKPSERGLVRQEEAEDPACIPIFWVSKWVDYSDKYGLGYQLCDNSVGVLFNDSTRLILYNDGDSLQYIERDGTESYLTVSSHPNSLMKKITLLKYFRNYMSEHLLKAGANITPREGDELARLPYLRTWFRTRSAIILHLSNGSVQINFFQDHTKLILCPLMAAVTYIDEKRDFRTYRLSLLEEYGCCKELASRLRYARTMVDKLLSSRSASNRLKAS
# VDR inh: blocks the human vitamin D receptor | hit rate 0.93% among 400,000 | Potency, µM, usual class: inhibitors | P11473 | AID 504847 | VDR-SRC2-3 peptide fluorescence polarization, 2 h
#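 Inhibition of the VDR/SRC2-3 peptide interaction is quantified by fluorescence polarization. Compounds (23 nl, pintool) incubate with the reagents for 2 hours at ambient room temperature.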
# GCN5L2 inh: GCN5L2 (KAT2A) acetyltransferase inhibition | hit rate 0.21% among 390,000 | AID 504327 | Potency, µM (titrated, usually from 58.9 µM), hits mostly inhibitors | GCN5L2 HAT assay, ThioGlo1 CoA-SH fluorescence
#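 GCN5L2 (20 nM) in 50mM HEPES pH 7.5, 0.1mM EDTA, 0.01% Tween-20 preincubated 15 min with compounds at room temperature. Reaction started with H3(1-25) 75uM, acetyl-CoA 70uM, ThioGlo1 50uM; CoA-thiol fluorescence (Ex340/Em540) read at 0 and 20 min.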
# Numbers stand for hits; 0 = inactive; ? = inconclusive; - = no result shown. The call rests on the fitted dose curve; in most records, active means well fitted curve in the direction sought with a large enough effect; inconclusive means small, poorly fitted or top-dose-only effect, or another doubt; inactive means no such curve, though single readings can be large; an effect the other way counts as inactive or inconclusive.
SMILES,TDP1 inh,TDP1 cell noCPT,DT40 TDP1 CPT,PLK1 PBD inh,VDR inh,GCN5L2 inh
C=CCOc1ccccc1CN(C(=O)CCl)c1ccc2c(c1)OCO2,0,10.3µM,18.4µM,?,?,0
C[C@](O)(C(=O)Nc1ccc(S(=O)(=O)c2ccccc2)cc1)C(F)(F)F,0,?,0,-,0,0
COc1cccc(C2=NS(=O)(=O)N(C)C(C(=O)Nc3cccc(O)c3)=C2)c1,0,16µM,15µM,-,0,0
Cc1cc(N2CCOCC2)nc2ccc(NC(=S)NCCN(C)C)cc12,-,0,0,?,0,0
CC(C)Oc1cc(NC(=O)CS(=O)CC(=O)Nc2cccc(C(F)(F)F)c2)c(Cl)cc1Cl (configuration not stated),0,16µM,21µM,0,0,0
COc1ccc(C(NC(C)=O)c2ccc3cccnc3c2O)c(OC)c1 (configuration not stated),0,2.9µM,3.7µM,0,0,0
O=C(Nc1nonc1NC(=O)c1cccs1)c1cccs1,0,23µM,26µM,0,?,0
CCCN1CCC(C(=O)NC(c2ccc(F)cc2)c2ncccc2C)CC1 (configuration not stated),-,0,?,0,-,-
CSc1ncccc1C(=O)N1CCCC(N2CCN(c3ccccc3C)CC2)C1 (configuration not stated),-,9.2µM,16µM,0,-,-
Nc1ccc(NC(=O)c2ccc(C(=O)Nc3ccc(N)cc3)cc2)cc1,79µM,0,0,0,0,0
CCOc1ccc(NC(=O)c2nc(S(=O)(=O)Cc3ccc(F)cc3)ncc2Cl)cc1,-,0.4µM,0.5µM,-,-,-
O=C(O)CCC(=O)OCc1c(-c2ccccc2)ncc2ccccc12,0,0,0,0,?,0
O=C(Nc1cccc(C(F)(F)F)c1)c1cc2ncc(Br)cn2n1,-,0,0,0,0,0
COc1ccc(CC(=O)Nc2nc3ccccc3s2)cc1S(=O)(=O)N1CCOCC1,0,?,?,21µM,?,0
CC(C)C[C@H]1COCCS(=O)(=O)N1Cc1ccc(Cl)c(Cl)c1,-,?,?,0,0,-
COc1ccc(-c2nc(SCC(=O)NC3CCCC3)c(-c3ccc(C)cc3)[nH]2)cc1OC,0,?,?,-,0,0
O=C(Nc1ccccc1Cl)Nc1ccccc1Cl,0,?,0,0,0,0
COc1ccc(OCCN2CCC(C(=O)NC(c3ccccn3)c3ccccc3OC)CC2)cc1 (configuration not stated),-,0,?,0,-,-
CCN1CCN(Cc2c(O)ccc3c(C)c(-c4ccc(OC)cc4)c(=O)oc23)CC1,0,23µM,?,-,0,0
CC(=O)N1CCCC1c1nc2ccccc2n1Cc1cc(C)ccc1C (configuration not stated),0,23µM,23µM,-,0,0
Cc1ccccc1Nc1c(-c2ccc(Cl)cc2)nc2c(C)cccn12,0,0,?,-,0,0
COc1ccc(CN(C)CCCn2cnc3c(OCc4ccccc4)ncnc32)cc1,-,?,?,0,0,-
Cn1cccc1C(=O)N1CCC[C@@]2(CCN(C(=O)Nc3cccc(F)c3)C2)C1,-,0,0,-,0,0
COc1cccc(C(C)(O)c2nc(-c3ccoc3)cs2)c1 (configuration not stated),-,?,?,0,-,-
CC(C)Oc1ccc(CNC(=O)CN2C(=O)c3cccnc3Oc3ccc(Cl)cc32)cc1,0,18µM,16µM,-,0,0
SMILES,TDP1 inh,TDP1 cell noCPT,DT40 TDP1 CPT,PLK1 PBD inh,VDR inh,GCN5L2 inh
CCCCCN=C(N)N/N=C/c1c[nH]c2ccc(OC)cc12,0,2.6µM,2.9µM,0,0,0
CCCC(=O)N1CCCC(c2cc(C(=O)Nc3ccc4c(c3)OCO4)no2)C1 (configuration not stated),-,0,0,0,-,-
CCn1c2ccccc2c2cc(NC(=O)COC(=O)c3cc(OC)c(OC)cc3OC)ccc21,0,21µM,21µM,0,0,0
Cc1ccccc1-c1cnc(C(O)c2ccc(Cl)cc2C)[nH]1 (configuration not stated),-,?,?,0,-,-
COc1ccc(NC(=O)CSC2=Nc3ccccc3C3=NC(CCC(=O)NC4CCCCC4)C(=O)N23)cc1Cl (configuration not stated),0,23µM,?,-,0,0
CC(C)(C)c1ccc(-c2nnc(SCCC#N)n2C2CCCC2)cc1,0,18µM,18µM,0,0,0

# Compound activity deposited in PubChem by National Center for Advancing Translational Sciences (NCATS).
